Bioassay records (PubChem BioAssay)
JMJD2A Tudor: JMJD2A Tudor domain (human) inhibition. O75164. AlphaScreen JMJD2A-Tudor / H3K4me3 peptide binding. Potency, µM (series often up to 114 µM), without a hit: top-dose activity change, negative = inhibition, actives largely listed as inhibitors. actives 4.4% (n = 390,000); also: potency is read from the fitted curve at half-maximal effect; % is scaled to controls: 0 for no effect and ±100 for the full control effect; nearly all actives have a fitted effect of over 50% in size
Target sequence (O75164 whole entry, looked up, the tested form may be a part): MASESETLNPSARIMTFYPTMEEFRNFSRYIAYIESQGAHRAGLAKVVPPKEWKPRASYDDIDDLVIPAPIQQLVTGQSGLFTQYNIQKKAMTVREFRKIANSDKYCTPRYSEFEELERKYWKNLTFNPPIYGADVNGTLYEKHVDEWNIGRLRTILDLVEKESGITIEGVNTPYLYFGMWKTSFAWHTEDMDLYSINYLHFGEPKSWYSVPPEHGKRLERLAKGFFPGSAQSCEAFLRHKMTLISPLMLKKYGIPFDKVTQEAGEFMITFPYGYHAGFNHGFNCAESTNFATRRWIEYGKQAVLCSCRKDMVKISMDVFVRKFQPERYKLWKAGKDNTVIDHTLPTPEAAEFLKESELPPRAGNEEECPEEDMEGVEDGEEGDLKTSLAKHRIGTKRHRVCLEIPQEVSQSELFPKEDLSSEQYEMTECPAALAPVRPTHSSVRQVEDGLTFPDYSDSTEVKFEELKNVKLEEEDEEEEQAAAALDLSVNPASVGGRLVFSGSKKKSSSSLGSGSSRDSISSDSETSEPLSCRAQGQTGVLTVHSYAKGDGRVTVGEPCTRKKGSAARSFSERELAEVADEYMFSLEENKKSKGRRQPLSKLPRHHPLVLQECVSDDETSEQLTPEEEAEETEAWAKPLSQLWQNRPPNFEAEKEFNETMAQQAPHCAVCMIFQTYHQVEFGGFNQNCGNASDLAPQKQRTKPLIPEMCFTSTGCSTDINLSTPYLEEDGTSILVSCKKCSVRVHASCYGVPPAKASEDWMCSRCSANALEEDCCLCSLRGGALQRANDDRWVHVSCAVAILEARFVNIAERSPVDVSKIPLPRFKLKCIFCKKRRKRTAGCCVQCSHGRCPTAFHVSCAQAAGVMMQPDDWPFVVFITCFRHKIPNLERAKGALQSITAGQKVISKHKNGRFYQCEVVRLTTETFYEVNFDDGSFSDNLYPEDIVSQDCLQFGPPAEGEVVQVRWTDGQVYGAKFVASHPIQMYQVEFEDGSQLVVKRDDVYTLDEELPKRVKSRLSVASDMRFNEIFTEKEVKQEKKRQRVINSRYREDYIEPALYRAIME
PLK1 PBD block: blocks phosphopeptide binding to human PLK1 polo-box domain; P53350; Plk1 PBD binding of FITC phosphopeptide, fluorescence polarization; Potency, µM, for inactives: max response, negative = inhibition, usual class: inhibitors; actives 2.8% (n = 360,000); AID 720504; also: potency is read from the fitted curve at half-maximal effect; series mostly up to about 57 µM; % is scaled to controls: 0 for no effect and ±100 for the full control effect; nearly all actives have a fitted effect of over 65% in size
PI5P4K alpha inh: PI5P4K alpha (human) kinase inhibition; P48426; AID 652105; PI5P4Kalpha enzyme, ADP-Glo luminescence, 60 min; stronger effect = lower value; max response, %; actives 1.2% (n = 330,000); active = max response of -50% or lower; inconclusive = between -30% and -50%; inactive = -30% or higher; also: value at the top dose of about 77 µM; % is scaled to controls: 0 for no effect and ±100 for the full control effect
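Luminescence from ADP-Glo served as readout of PI5P4Kalpha activity in a qHTS format. Reaction: enzyme, substrate, compound, ATP at 5 microM final, 60 min at RT.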
BAZ2B block: blocks human BAZ2B; Q9UIF8; AlphaScreen BAZ2B-H3K14Ac peptide displacement; Potency, µM (series often up to 114 µM), for inactives: at the highest dose activity change, negative = inhibition, most hits filed as inhibitors; actives 4.4% (n = 360,000); AID 504333; also: potency is read from the fitted curve at half-maximal effect; % is scaled to controls: 0 for no effect and ±100 for the full control effect; nearly all actives have a fitted effect of over 60% in size
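Protein-peptide AlphaScreen: BAZ2B 50 nM, b-H3K14Ac 50 nM, 1x PBS pH 7.4 + 0.01% Tween-20. Preincubation 30 min RT; cpd 30 min RT (top 110 uM); beads 20 min RT, light-protected.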
G9a block: blocks human histone lysine methyltransferase G9a | Q96KQ7 | G9a H3K9 monomethylation, AlphaScreen, 2 h | Potency, µM (series often up to 102 µM), for the others: top-dose activity, negative = inhibition, most hits filed as inhibitors | actives 8.8% (n = 350,000) | AID 504332; also: potency is read from the fitted curve at half-maximal effect; % is scaled to controls: 0 for no effect and ±100 for the full control effect; nearly all actives have a fitted effect of over 75% in size
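Using a bead-based AlphaScreen, monomethylated H3K9 product from 2 h room-temperature reactions (G9a 20 nM, peptide 500 nM, SAM 20 uM) was detected with 0.5 ug/mL rabbit anti-H3K9me1 antibody.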
HP1b binding inh: HP1-beta chromodomain-methylated histone interaction inhibition; AlphaScreen HP1-beta / biotin-H3K9me3 peptide binding; actives 0.56% (n = 390,000); AID 540317; Potency, µM (top dose mostly 114 µM), for inactives: at the highest dose activity change, negative = inhibition, actives largely listed as inhibitors; P83916; also: potency is read from the fitted curve at half-maximal effect; nearly all actives have a fitted effect of over 70% in size
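AlphaScreen: HP1-beta (50 nM) preformed 30 min with biotin-H3(1-18)K9me3 peptide (50 nM) in PBS pH 7.4, 0.01% Tween-20. Compound added for 30 min at RT, then streptavidin donor/nickel chelate acceptor beads (10 ug/mL) for 30 min.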
* = called active by the depositor; ? = inconclusive; . = not tested or not shown; [ ] = another dose, or the depositor's remark. Most compounds without a hit are left out; they make up all but 12% or so of the library. Unless noted, calls follow the shape of the dose curve; as a rule, active = well fitted curve in the direction sought with a large enough effect; inconclusive = small, poorly fitted or top-dose-only effect, or another doubt; inactive = no such curve, though single readings can be large; an effect the other way counts as inactive or inconclusive.

SMILES	JMJD2A Tudor	PLK1 PBD block	PI5P4K alpha inh	BAZ2B block	G9a block	HP1b binding inh
O=C1C(=Cc2cn(-c3ccccc3)nc2-c2ccc(OCc3ccccc3)cc2)SC(=S)N1CCS(=O)(=O)O	.	?	-65*	.	.	.
CC(C)(C)C(=O)NCCc1csc2nc(-c3ccc(F)cc3)nn12	8%	.	.	7%	0%[59 µM]	27%[57 µM]
O=C1/C(=C/c2ccccc2O)SC(=S)N1Cc1cccnc1	-23%	?	-51*	6%	?	2%
CS(=O)(=O)c1ccc2nc(NC(=O)c3ccc(Cn4cc(Br)cn4)o3)sc2c1	-24%	-20%	?	-9%	?	12%
COc1ccc(CNC(=O)Nc2nnc([C@@H]3C[C@H](O)[C@@H](CO)O3)s2)cc1	.	-11%	-5	.	.	.
O=C(CN(c1cccc(Cl)c1)S(=O)(=O)c1ccc(Cl)cc1)NCc1ccccn1	-28%	3%	1	?	.	31%
Cc1ccc(/C=C/C(=O)OCC(=O)Nc2cccc(S(=O)(=O)N(C)C)c2)o1	-29%	-8%	1	79µM*	?	-25%
CN(C(=O)CSc1nnc(NCc2ccccc2)s1)C1CCS(=O)(=O)C1 (stereo not drawn)	16%	-4%	-9	-4%	50µM*	31%
CCn1c(SCC(N)=O)nnc1-c1ccc(OC)c(OC)c1	-20%	-7%	.	.	11%[59 µM]	8%
COc1ccc(C2COc3c(ccc(O)c3OC)C2)c(OC)c1O (stereo not drawn)	.	.	.	.	-39%[2.33 µM]	.
COc1ccc(NC(=O)CN(C)C(=O)c2ccccc2Sc2ncnc3sc(C)c(C)c23)cc1	-19%	-12%	3	-21%	35µM*	29%
COc1ccc(C(=O)Nc2ccccc2C(=O)NCc2cccnc2)cc1OC	-10%	3%	5	-15%	71µM*	39%
CCCC(=O)NC(c1ccccc1Cl)c1ccc2cccnc2c1O (stereo not drawn)	-27%	-13%	-2	-34%	41%	41%
Cc1cc(C(=O)O)ccc1-c1ccc(/C=N/n2cnnc2)o1	2%	0%	0	1%	56µM*	33%
COc1ccc(CC(=O)NNc2ncnc3c2cnn3Cc2ccccc2)cc1OC	-26%	27µM*	0	-7%	.	?
CCCNC(=O)c1nnsc1S(=O)(=O)c1ccc(Cl)cc1	-14%	?	?	-12%	13µM*	16%
O=c1oc(-c2ccc(O)c(O)c2)cc2cc(O)cc(O)c12	?	-2%	-66*	.	.	-2%
N[C@@H](Cc1ccccc1)C(=O)N1CCC(C(=O)N[C@@H](CCC(=O)O)C(=O)O)CC1	18µM*	-8%	-3	1%	79µM*	19%
CCN(CC)C(=O)c1[nH]cnc1C(=O)N[C@@H](Cc1ccccc1)C(=O)OC(C)(C)C	-29%	?	16	-29%	?	20%
COc1ccc(-c2csc(NNC3=NCCCCC3)n2)cc1	?	6.7µM*	?	?	10µM*	?
COC(=O)c1ccc(NC(=O)Cc2coc3cc(C)ccc23)cc1	-14%	.	.	-10%	8%[59 µM]	44%
Cc1ccc(S(=O)(=O)c2nc(-c3ccccc3)oc2NCc2cccnc2)cc1	?	1%	-3	?	50µM*	57%
CC/C(=C/c1sc2ccc(C)cc2[n+]1CCCS(=O)(=O)[O-])SC	0%	-19%	-6	?	45µM*	81%
c1ccc(-c2ccc(OCCOCCn3cncn3)cc2)cc1	32µM*	-10%	1	50µM*	?	?
CC(C)CCn1c(=O)c2sccc2n2c(CCCC(=O)NC(C)C)nnc12	-12%	.	.	-20%	-24%[59 µM]	20%
SMILES	JMJD2A Tudor	PLK1 PBD block	PI5P4K alpha inh	BAZ2B block	G9a block	HP1b binding inh
COC(=O)c1ccc(NC(=O)CSc2nc(=O)n(Cc3ccco3)c3c2CCC3)cc1	-24%	.	.	-13%	-8%[59 µM]	15%
COc1ccc(N=C(C)C2=C(O)CSC2=O)cc1	-15%	-15%	.	1%	40µM*	2%
COc1cc(S(=O)(=O)N2CCOCC2)ccc1NC(=O)COC(=O)c1ccc(Cl)nc1	-5%	2%	0	.	.	44%
O=P(c1ccccc1)(c1ccccc1)C(c1ccccn1)P(=O)(c1ccccc1)c1ccccc1	-10%	-2%	1	-3%	-33%	11%
COc1cc(CNCc2ccc(C(=O)O)cc2)ccc1OCc1ccc(F)cc1	-20%	-13%	-1	4%	-5%	20%
CS(=O)(=O)c1nc(-c2ccc(F)cc2)cc(C(F)(F)F)n1	-10%	24µM*	-3	-3%	45µM*	64%
Cc1ccc(C2C=C(c3ccccc3)Nc3nc(N4C(=O)CCC4=O)nn32)cc1 (stereo not drawn)	79µM*	?	-7	50µM*	?	13%
CCOC(=O)c1c(NC(=O)C[n+]2ccc(Cc3ccccc3)cc2)sc(C)c1C	-24%	-9%	-3	-27%	45µM*	1%
CC1CCCC(C)N1C(=O)COC(=O)c1cccnc1Cl (stereo not drawn)	-13%	-6%	4	.	.	22%
CN(C)C(=O)c1ccc(-c2cc(Nc3ccccc3)ncn2)cc1	.	.	.	.	-3%[0.501 µM]	.
Cc1cc(SCNC(=O)c2ccccc2)ncn1	28µM*	-25%	.	-39%	?	?
COC(=O)c1c(C)oc2ccc(N(C(=O)c3ccncc3)S(=O)(=O)c3ccc(C)cc3C)cc12	-30%	-22%	-11	3%	-14%[59 µM]	-1%
Cc1ccc(S(=O)(=O)N2CCC(C(=O)NC3CCCC3)CC2)cc1Cl	100µM*	-11%	4	1%	-7%[59 µM]	18%
COc1ccc(OCC(=O)Nc2ccc3c(c2)nc(CN2CCCC2)n3C)cc1	-29%[11.4 µM]	27µM*	0	-11%	41%[12.7 µM]	-6%
COC(=O)C(Sc1nc(C)cc(C)c1C#N)c1ccccc1 (stereo not drawn)	32%	-6%	.	33%	65%	53%
CCn1c(COc2ccc3c(c2)OCO3)nnc1SCC(=O)c1ccccc1	-18%	-6%	-4	?	11µM*	13%
CCOC(=O)c1[nH]c(=O)[nH]c1CSc1nc(C)cc(C)n1	1%	-18%	3	-10%	?	63%
CCNc1cccc2c1C(=O)N(C)C2=O	17%	24µM*	.	34%	31%	52%
Nc1nccnc1C(=O)OCC(=O)c1ccc[nH]1	-16%	-6%	-22	-1%	50µM*	6%
CC1(C)NC(=S)NC1=S	-12%	-2%	-1	.	.	24%
CCc1cccc(C)c1Nc1c(-c2ccc(N(C)C)cc2)nc2cnccn12	40µM*	.	.	16µM*	18µM*	?
